Assay results: the supplement of paper PMC5662767
Counter-ions that a name gives are not always drawn.

System: Drosophila S2 cl14 SmoIP sensor cells
Assay: normalized SmoIP GFP fluorescence (untreated unstimulated = 0%, untreated Hh-stimulated = 100%); higher = more Smo activation sensor fluorescence
Conditions: compound concentration: 2 uM, 24 h
[1] = stimulation: mock conditioned medium (-Hh)
[2] = stimulation: Hh conditioned medium (+Hh)
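Also: flow cytometry read-out as median GFP intensity of gated cells, compounds added 30 min before Hh-conditioned or mock medium, mock-treated cells serving as unstimulated baseline.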

| SMILES | normalized SmoIP GFP fluorescence [1] | normalized SmoIP GFP fluorescence [2] |
| --- | --- | --- |
| CC(C)(C)c1cc(C=C(C#N)C#N)cc(Br)c1O [ag-1024-tyrphostin] | 14.2% | – |
| C[N+](C)(C)CCCCCCCCCC[N+](C)(C)C [decamethonium-bromide] | -5.04% | 104% |
| COc1cc(-n2c(=S)[nH]c3ccccc3c2=O)c(Cl)cc1Cl [mdivi-1] | -1.34% | 108% |
| COC(=O)C1=CCCN(C)C1 [arecoline] | -12.4% | 130% |
| CCCN1CCOC2c3cc(O)ccc3OCC21 (stereo unspecified) | -13.6% | 113% |
| CN1CCCCC1Cn1cc(C(=O)c2cc([N+](=O)[O-])ccc2I)c2ccccc21 (stereo unspecified) | 32.3% | – |
| N#CC(C#N)=Cc1ccc(O)c(O)c1 [ag-18-tyrphostin-23] | -12% | 147% |
| CC[C@@]1(O)C(=O)OCc2c1cc1n(c2=O)Cc2cc3ccccc3nc2-1 [Camptothecine] | 2.64% | 33.6% |
| C#C[C@]1(O)C=C[C@H]2[C@@H]3CCC4=CC(=O)CC[C@@H]4[C@H]3CC[C@@]21CC [Gestodene] | 5.45% | – |
| CCCN1C[C@H](CSC)C[C@@H]2c3cccc4[nH]cc(c34)C[C@H]21 [Pergolide-mesylate] | -0.889% | 119% |
| O=C(O[C@H]1C[N+]2(CCCOc3ccccc3)CCC1CC2)C(O)(c1cccs1)c1cccs1 [aclidinium-bromide] | -4.58% | 97.3% |
| C[C@]12N[C@H](Cc3ccccc31)c1ccccc12 [mk-801-maleate] | -3.16% | 103% |
| CNCC(O)c1ccc(O)cc1 (stereo unspecified) [synephrine-hcl] | -9.85% | 140% |
| C[C@]12CC[C@H]3[C@@H](CC[C@@]45O[C@@H]4C(O)=C(C#N)C[C@]35C)[C@@H]1CC[C@@H]2O [Trilostane] | -0.265% | 109% |
| CC(=O)Nc1ccc(OC[C@](C)(O)C(=O)Nc2ccc([N+](=O)[O-])c(C(F)(F)F)c2)cc1 [Andarine] | 0.274% | 107% |
| CCc1c(C(=O)C(N)=O)c2c(OCC(=O)O)cccc2n1Cc1ccccc1 | 4.26% | – |
| CCOc1ccccc1-n1c(C(C)N2CCN(C(=O)COc3ccc(Cl)cc3)CC2)nc2ccccc2c1=O (stereo unspecified) [erastin] | 3.66% | 134% |
| N[C@@H]1C[C@H]1c1ccccc1 [tranylcypromine-2-pcpa-hcl] | -1.34% | 109% |
| C[C@H]1CCC/C=C/[C@@H]2C[C@H](O)C[C@H]2[C@H](O)/C=C/C(=O)O1 [brefeldin-a] | -4.58% | 101% |
| COc1ccc(C(CN(C)C)C2(O)CCCCC2)cc1 (stereo unspecified) [Venlafaxine-hydrochloride] | -2.42% | – |
| [O-][n+]1ccccc1[S-].[O-][n+]1ccccc1[S-].[Zn+2] [zinc-pyrithione] | 2.35% | 131% |
| CNCC(=O)c1ccc(O)c(O)c1 [adrenalone-hcl] | -3.39% | 106% |
| CCN(CC)C(=O)c1ccc(C2=CC3(CCNCC3)Oc3cccc(O)c32)cc1 | 2.11% | 99.7% |
| Cc1ccccc1-n1c(Cn2ncc3c(N)ncnc32)nc2cccc(C)c2c1=O | -6.79% | 115% |
| COC[C@H]1OC(=O)c2coc3c2[C@@]1(C)C1=C(C3=O)[C@@H]2CCC(=O)[C@@]2(C)C[C@H]1OC(C)=O [wortmannin] | 9.08% | 73.6% |
| Cc1cccc([C@H](C)c2c[nH]cn2)c1C [dexmedetomidine] | -2.59% | 108% |
| C=CC[C@]1(O)CC[C@H]2[C@@H]3CCC4=CC(=O)CCC4=C3C=C[C@@]21C [altrenogest] | -1.23% | 109% |

| SMILES | normalized SmoIP GFP fluorescence [1] | normalized SmoIP GFP fluorescence [2] |
| --- | --- | --- |
| C[C@]12CC[C@H](O)CC1=CC[C@@H]1[C@@H]2CC[C@]2(C)C(=O)CC[C@@H]12 [Dehydroepiandrosterone(DHEA)] | -12.4% | 134% |
| Fc1cc(F)c2c(c1)[C@H]1C=CC[C@H]1C(c1cccnc1)N2 (stereo partly specified) [golgicide-a] | -5.15% | 101% |
| Cc1cc(SCc2sc(-c3ccc(C(F)(F)F)c(F)c3)nc2C)ccc1OCC(=O)O | -1.74% | 106% |
| C[C@](O)(COc1ccc(C#N)cc1)C(=O)Nc1ccc(C#N)c(C(F)(F)F)c1 [Ostarine] | 2.97% | 119% |
| Cc1cccc(Cc2c[nH]cn2)c1C [detomidine-hcl] | -8.77% | 139% |
| C[C@H]1CNCCc2ccc(Cl)cc21 [lorcaserin-hcl] | -2.48% | 99.3% |
| CCN(C)C(=O)Oc1cccc([C@H](C)N(C)C)c1 [rivastigmine-tartrate-exelon] | -3.05% | 95.8% |
| C[C@]12CCC(=O)C(O)=C1CC[C@@H]1[C@@H]2CC[C@]2(C)C(=O)CC[C@@H]12 [Formestane] | -2.2% | 93.9% |
| CCC(COC(=O)c1cc(OC)c(OC)c(OC)c1)(c1ccccc1)N(C)C (stereo unspecified) [trimebutine] | -15.8% | 111% |
| CN1CCC(c2c[nH]c3ccc(O)cc23)CC1 | -2.82% | 111% |
| CN1CCc2cc3c(cc2[C@H]1[C@@H]1OC(=O)c2c1ccc1c2OCO1)OCO3 [bicuculline] | -3.9% | 101% |
| O=C(O)CNC(=O)c1c(O)c2ccccc2n(Cc2ccccc2)c1=O | -2.82% | 109% |
| Cc1cccc(C(C)c2c[nH]cn2)c1C (stereo unspecified) [medetomidine-hcl] | -1.63% | 108% |
| Cc1cccc(C)c1NC(=O)CN1CCCC1=O [Nefiracetam(Translon)] | -10.8% | 138% |
| CN1[C@@H]2C[C@@H](OC(=O)[C@H](CO)c3ccccc3)C[C@H]1[C@@H]1O[C@@H]12 [Scopolamine-hydrobromide] | -17.7% | 113% |
| C=C1C[C@@H]2[C@H](CC[C@]3(C)C(=O)CC[C@@H]23)[C@@]2(C)C=CC(=O)C=C12 [Exemestane] | -5.01% | 115% |
| COc1ccc(C(=O)N2CCCC2=O)cc1 [Aniracetam] | -0.588% | 104% |
| C[C@@H]1O[C@@H](O[C@H]2C[C@@H](O)[C@]3(CO)[C@H]4[C@H](O)C[C@]5(C)[C@@H](C6=CC(=O)OC6)CC[C@]5(O)[C@@H]4CC[C@]3(O)C2)[C@H](O)[C@H](O)[C@H]1O [ouabain] | -2.08% | 102% |
| CN1CCN(c2nc3ccccc3nc2Cl)CC1 | -1.34% | 105% |
| Cn1cc(C2=C(c3cn(C4CCN(Cc5ccccn5)CC4)c4ccccc34)C(=O)NC2=O)c2ccccc21 [Enzastaurin] | 38.2% | 135% |
| O=c1[nH]c2ccc(Cl)cc2c(N[C@@H]2CN3CCC2CC3)c1-c1nc2ccccc2[nH]1 [chir-124] | 23.9% | 253% |
| CN1[C@@H]2CC(O)C[C@H]1[C@@H]1O[C@@H]12 (stereo partly specified) [scopine] | -12% | 142% |
| Cc1sc2c(c1C)C(c1ccc(Cl)cc1)=N[C@@H](CC(=O)Nc1ccc(O)cc1)c1nnc(C)n1-2 | -1.34% | 102% |
| CCN1CCN(C(=O)Cc2ccc(Nc3ncc(F)c(Nc4ccc(C(=O)Nc5ccccc5Cl)cc4)n3)cc2)CC1 [Aurora-A-Inhibitor-I] | 2.11% | 151% |
| CN1c2ccccc2C(NCCCCCCC(=O)O)c2ccc(Cl)cc2S1(=O)=O (stereo unspecified) [Tianeptine-sodium-salt] | 0.274% | 110% |
| O=C(NCC1CCOCC1)c1cnc(Nc2ccc(Cl)cc2Cl)nc1C(F)(F)F | -1.63% | 102% |
